Screening results as filed in PubChem.
Sampled rows, rich in hits. Any-hit rate of the full collection: about 5.7%.
PI4K2A block = qHTS for small molecular inhibitors of PI4K2A. 0.13% of 420,000 active. purified PI4K2A, ADP-Glo luminescence, 1 h; active compounds read low. AID 1346378, 2018. activity change, negative = inhibition, % at 76.9 µM. Phosphatidylinositol 4-kinase type 2-alpha (Homo sapiens), Q9BTU6; in the data active = activity change below about -50%; inconclusive = mostly about -30% to -49%;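 note: -100% = wells without enzyme as full effect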
Target sequence (Q9BTU6 whole entry, looked up): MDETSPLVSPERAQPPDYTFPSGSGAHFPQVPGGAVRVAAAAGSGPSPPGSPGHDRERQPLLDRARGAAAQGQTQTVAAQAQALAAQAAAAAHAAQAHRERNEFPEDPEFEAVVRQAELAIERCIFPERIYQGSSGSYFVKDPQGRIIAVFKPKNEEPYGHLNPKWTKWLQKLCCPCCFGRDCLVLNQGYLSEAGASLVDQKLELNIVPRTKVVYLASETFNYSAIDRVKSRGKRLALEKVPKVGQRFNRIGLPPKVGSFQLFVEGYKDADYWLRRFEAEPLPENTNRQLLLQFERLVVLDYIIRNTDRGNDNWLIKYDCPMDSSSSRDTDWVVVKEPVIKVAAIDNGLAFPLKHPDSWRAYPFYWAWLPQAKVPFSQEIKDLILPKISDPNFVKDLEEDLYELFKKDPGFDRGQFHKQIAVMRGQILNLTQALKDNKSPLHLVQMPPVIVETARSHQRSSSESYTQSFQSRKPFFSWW
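In this quantitative HTS, ADP production by PI4K2A was quantified luminescently after 1 h at ambient temperature; 100 microM adenosine served as plate-quality control.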
Nrf2 block = Nrf2 qHTS screen for inhibitors; A549 ARE-Fluc reporter, luciferase luminescence, 18-24 h; AID 504444, 2011; Potency, µM (series often up to 46 µM), for the others: at the top dose activity change, negative = inhibition, actives largely listed as inhibitors; 2.1% of 360,000 active; note: potency is the fitted concentration of half-maximal effect; nearly all actives have a fitted effect of over 60% in size
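A549 ARE_Fluc cells (5000/well, 5% FBS OPTI-MEM) pre-incubated 2 h, then treated with compounds 18-24 h at 37C/5% CO2 in concentration-response. CellTiter-Fluor viability read first; BugLite luciferase luminescence after 15 min at room temperature gives Nrf2 activity.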
KB-V1 MDR tox = qHTS assay for MDR1-selective chemotherapeutics: Primary screen using the drug-selected MDR subline cells KB-V1; KB-V1 MDR cells viability, CellTiter-Glo, 72 h; Potency, µM (titrated, usually from 46.1 µM), actives largely listed as cytotoxic; 3.4% of 400,000 active; note: potency is the fitted concentration of half-maximal effect; nearly all actives have a fitted effect of over 60% in size
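KB-V1 MDR subline cells in DMEM (phenol-red free, 10% FBS) exposed to compounds in qHTS concentration series for 72 h at 37 degrees C. Viability read by CellTiter-Glo luminescence; concentration-effect curves fitted after normalization and correction.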
Giardia killer = Small Molecules that selectively kill Giardia lamblia: qHTS; Giardia lamblia trophozoite viability; activity change, % at 7.66 µM, hits read low; 0.15% of 340,000 active; AID 540267, 2011; in the data active = activity change below about -80%; inconclusive = between about -30% and that limit;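 note: parasites exposed to compound for two days anaerobically before the ATP read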
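Viability, read as ATP luminescence: trophozoites at 100 cells/well, compound added, 48 hrs anaerobic at 37 deg C, then 15-30 min room-temperature development before reading.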
A549 viability = Nrf2 qHTS screen for inhibitors: counterscreen for cytotoxicity. A549 ARE-Fluc cells, CellTiter-Fluor viability, 18-24 h. Potency, µM (top dose mostly 46 µM), without a hit: at the top dose activity change, negative = cytotoxicity, hits mostly inhibitors. 0.16% of 390,000 active; note: potency is the fitted concentration of half-maximal effect
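A549 ARE_Fluc cells in 5% FBS OPTI-MEM were exposed to compounds in concentration-response for 18-24 h at 37 deg C. Viability was read by CellTiter-Fluor fluorescence (Ex 405/Em 525) after 30 min, before the luciferase read.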
KB-3-1 tox = qHTS assay for MDR1-selective chemotherapeutics: Primary screen using the parental adenocarcinoma cell KB-3-1; Potency, µM (series often up to 46.1 µM), actives largely listed as cytotoxic; AID 1347075, 2019; 1.4% of 400,000 active; KB-3-1 viability, CellTiter-Glo ATP luminescence, 72 h; note: potency is the fitted concentration of half-maximal effect; nearly all actives have a fitted effect of over 60% in size
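Here the drug-naive KB-3-1 line serves as comparator for MDR sub-line selectivity; cells received compound titrations, 72 h at 37 °C, then CellTiter-Glo readout.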
* = called active by the depositor; i = inactive; ? = inconclusive; . = no result shown; [ ] = another dose, or the depositor's remark. Unless noted, calls come from the whole dose curve; as a rule, active = well fitted curve in the direction sought with a large enough effect; inconclusive = small, poorly fitted or top-dose-only effect, or another doubt; inactive = no such curve, though single readings can be large; an effect the other way counts as inactive or inconclusive. Unless noted, % is set by controls: 0 for no effect and ±100 for the full control effect.

SMILES	PI4K2A block	Nrf2 block	KB-V1 MDR tox	Giardia killer	A549 viability	KB-3-1 tox
Cc1ccc(NC(=O)OCCCN2C(=O)CCC23CCC(C)CC3)cc1 (centres undefined)	-4	.	.	.	.	.
CCc1cc(C(=O)NC2CCCc3c2cnn3-c2ccc(F)cc2F)no1 (centres undefined)	-7	.	?	.	.	15µM*
O=C(c1ccc(F)cc1)c1ccc(-c2ccc(F)cc2)nc1	-2	12%	i	?	-2%	i
CC(NC(=O)c1cccc(S(=O)(=O)N2CCN(Cc3ccccc3)CC2)c1)c1ccccc1Cl (centres undefined)	4	?	i	5	2%	?
COc1cccc(CNc2nc3cc(-c4ccc(C)cc4)sc3c(=O)n2C)c1OC	2	.	12µM*	.	.	?
CCn1c(N2CCN(CC(=O)c3c(C)n(C)c4ccccc34)CC2)nc2c1c(=O)[nH]c(=O)n2C	0	?	i	2	-6%	i
Cc1ccc(C)c(C2NC(=O)c3ccccc3N2)c1 (centres undefined)	-3	?	i	-2	2%	?
CC1(c2ccc3c(c2)OCO3)NC(=O)N(CC(=O)Nc2ccccc2[N+](=O)[O-])C1=O (centres undefined)	-1	?	15µM*	7	-2%	i
CN1C(=O)C[C@@](C#N)(C(=O)NCc2ccc3c(c2)OCO3)[C@H]1c1ccccc1	3	.	.	.	.	.
CN(C)C(=O)c1ccc(NC(=O)c2cccc(S(=O)(=O)N3CCN(Cc4ccccc4)CC3)c2)cc1	2	18µM*	i	13	-4%	i
O=C1S/C(=C\c2ccc(O)c([N+](=O)[O-])c2)C(=O)N1Cc1cccc([N+](=O)[O-])c1	2	?	?	-82*	?	i
CCOCCCNC(=O)c1ccc(C2SCC(=O)N2Cc2ccccc2)cc1 (centres undefined)	-5	?	5.8µM*	-14	-1%	i
CSc1ccc(C(=O)C2CCCN(S(=O)(=O)c3c(C)noc3C)C2)cc1 (centres undefined)	11	13µM*	?	3	0%	i
O=C(Nc1nncs1)C(Sc1ccccc1)c1ccccc1 (centres undefined)	3	-11%	21µM*	-1	-9%	i
O[C@@H]1CN(CC2CCCCC2)[C@@H](c2ccccc2)C[C@H]1n1cc(C2CC2)nn1	4	.	?	.	.	21µM*
O=C(CSC1=Nc2ccccc2C2=NC(CCC(=O)NC3CCCCC3)C(=O)N12)Nc1cccc(Cl)c1 (centres undefined)	-2	?	i	.	?	i
CCOC(=O)c1ccc(NC(=O)CN(c2ccc(C)cc2)S(=O)(=O)c2ccc(OC)cc2)cc1	-1	11%	i	.	2%	i
O=C(NC1CCCCN(Cc2cccc(C(F)(F)F)c2)C1=O)c1ccc(F)cc1 (centres undefined)	1	.	.	.	.	.
O=S1(=O)c2ccc(N3CCCC3)cc2Oc2ccccc2CN1Cc1cn(Cc2ccc(C(F)(F)F)cc2)nn1	1	.	.	.	.	.
COc1ccc(S[C@]2(C(=O)N3CCOCC3)CC(=O)N(c3ccsc3)[C@@H]2c2ccc(OC)cc2)cc1	4	.	.	.	.	.
CCOC(=O)Nc1sc2c(c1C#N)CCCC2	1	?	i	3	-4%	i
C[C@H]1COc2cc(Br)ccc2S(=O)(=O)N1Cc1cn(Cc2ccccc2)nn1	-3	.	.	.	.	.
CCCCOc1ccc(S(=O)(=O)Nc2ccc(NC(C)=O)cc2)cc1	-1	?	21µM*	6	-9%	?
Cc1ccc(NC(=O)CN2c3cccc4cccc(c34)S2(=O)=O)cc1S(=O)(=O)N1CCOCC1	-7	?	3.7µM*	-8	-3%	?
Cn1c(-c2c(N)n(CCCc3ccccc3)c3nc4ccccc4nc23)nc2ccccc21	-2	.	9.2µM*	-18	?	?
SMILES	PI4K2A block	Nrf2 block	KB-V1 MDR tox	Giardia killer	A549 viability	KB-3-1 tox
O=C(NCCO)c1cccc(Nc2nc(-c3ccccc3)c3cc(Cl)ccc3n2)c1	-6	15µM*	16µM*	1	-27%	i
O=C(Nc1nc2ccccc2s1)c1c(F)cccc1Cl	0	?	i	-5	-2%	?
Cc1ccc(CSCCNC(=O)CSCc2ccc([N+](=O)[O-])cc2)cc1	9	11%	i	-8	4%	i
Cc1cc(C)cc(-c2c(C(=O)c3ccc(Br)cc3)[nH]c(N)c2C(=O)NCc2ccc(Cl)cc2)c1	1	.	.	.	.	.
CC1(C(=O)Nc2cccc(-n3cnnn3)c2)Cc2ccccc2C(=O)O1 (centres undefined)	3	-10%	12µM*	6	-5%	i
O=C(NCc1ccc2c(c1)OCO2)c1ccc(C2SCC(=O)N2Cc2ccco2)cc1 (centres undefined)	-27	-22%	21µM*	6	-9%	i
COc1ccc(-n2c(SCC(=O)Nc3ccc(Oc4ccccc4)cc3)nnc2-c2ccc(C)cc2)cc1	-2	.	.	.	.	.
O=C(Nc1cnccn1)Nc1cccc(Cl)c1Cl	4	-70%	12µM*	11	-15%	?
Cc1cc(C)nc(SCC(=O)Nc2ccc(S(=O)(=O)NCCO)cc2)n1	9	.	i	-16	-1%	i
O=C(Nc1cccnc1)c1ccc(COc2ccccc2Cl)o1	-3	?	?	6	-23%	?
O=S(=O)(c1cccs1)N1CCN(CC(O)COc2cccc(Br)c2)CC1 (centres undefined)	-2	?	15µM*	-4	14%	?
O=C(CCl)N=c1sccn1Cc1ccc(Cl)cc1Cl	10	-3%	18µM*	6	-2%	?
O/N=C(/CI)c1ccc2ccccc2c1	.	.	i	.	.	i
COCCn1c(SCC(=O)N2CCCCC2)nc2ccccc2c1=O	-65*	19%	4.1µM*	11	-6%	i
CCc1nc(Nc2cccc(OC)c2)c2oc3ccccc3c2n1	1	-22%	i	-10	8%	i
COc1ccc(C2CC(c3c(O)cc(C)oc3=O)=NCCS2)c(OC)c1 (centres undefined)	-30	-1%	0.37µM*	-29	?	0.29µM*
CCOC(=O)N1C(=O)C[C@](Sc2ccc(OC)cc2)(C(=O)N2CCN(C(C)=O)CC2)[C@H]1c1ccc(OC)cc1	7	.	.	.	.	.
Cc1ccc2[nH]c(C)c(/C=C/c3cc[n+](C)cc3)c2c1	-1	?	i	?	-21%	2.1µM*
